# Results: PubChem BioAssay AID1220 (Sanford-Burnham Center for Chemical Genomics, 2008)
# Out of some 190,000 compounds screened, about 1,300 (0.68%) were called active. The sample holds actives, similar compounds and a random draw of the others, so the mix is not that of the screen. No stated cut-off is given here; in the data, active means inhibition above about 50%; inactive means the rest.
# Molecular target: Mannose-6-phosphate isomerase (Homo sapiens) (UniProt P34949)
# Experiment: human PMI inhibitors, high substrate, primary screen, biochemical, fluorescence intensity, high mannose 6-phosphate (AID 1220)
# Settings: recombinant PMI enzyme, coupled fluorescence intensity; at 20 µM; stronger effect = higher value
# Sequence of Mannose-6-phosphate isomerase (Homo sapiens) (P34949 whole entry, looked up): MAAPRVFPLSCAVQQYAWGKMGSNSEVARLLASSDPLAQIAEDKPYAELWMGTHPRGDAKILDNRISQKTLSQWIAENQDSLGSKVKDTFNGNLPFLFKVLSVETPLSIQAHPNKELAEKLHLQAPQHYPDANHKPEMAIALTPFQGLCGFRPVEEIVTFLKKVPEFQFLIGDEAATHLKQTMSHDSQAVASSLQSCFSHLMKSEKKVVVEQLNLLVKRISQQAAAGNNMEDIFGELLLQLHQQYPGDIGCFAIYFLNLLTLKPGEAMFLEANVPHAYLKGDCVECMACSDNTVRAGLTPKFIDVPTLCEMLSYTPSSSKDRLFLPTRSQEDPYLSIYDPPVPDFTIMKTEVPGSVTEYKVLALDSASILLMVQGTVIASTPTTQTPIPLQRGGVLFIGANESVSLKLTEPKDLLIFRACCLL
row,SMILES,inhibition
1,COc1ccc(N2CC(NC(=O)NC(C)(C)C)CC2=O)cc1 (stereo not given),53.9% (active)
2,COc1ccccc1NC(=O)c1cnc(Nc2ccccc2OC)c2ccccc12,6.4% (inactive)
3,CN(C)/N=C/c1c(O)ccc2ccccc12,26.9% (inactive)
4,Cc1ccc(NC2=C(Cl)C(=O)c3ccccc3C2=O)cc1,41.8% (inactive)
5,C=CCc1ccccc1OCCNCc1ccccc1,1% (inactive)
6,O=C(Oc1ccc(Cl)c2cccnc12)N1CCOCC1,8.2% (inactive)
7,COc1ccc2nc(N)sc2c1,-1.6% (inactive)
8,Cc1ccc(-c2cc(C)nc3nc(N)nn23)cc1,4.6% (inactive)
9,COC(=O)CC1C(=O)NCCN1Cc1cn(-c2ccc(C)cc2)nc1-c1cccc(C)c1 (stereo not given),52.9% (active)
10,CCn1c2ccccc2c2nc3ccccc3nc21,8.1% (inactive)
11,Cc1ccc(C(=O)NCc2ccccc2)cc1Br,12.6% (inactive)
12,Cn1cccc1/C=N/NC(=O)C12CC3CC(CC(C3)C1)C2,2.4% (inactive)
13,O=C1c2cccc3c(O)ccc(c23)C(=O)N1Cc1ccco1,64.3% (active)
14,CC1Cc2ccccc2N1C(=O)CSc1nnc(-c2ccccc2)c(-c2ccccc2)n1 (stereo not given),37.9% (inactive)
15,COc1ccc(N(Cc2cc3cc(OC)ccc3[nH]c2=O)C(=O)C2CCCO2)cc1 (stereo not given),7.7% (inactive)
16,O=Cc1ccc(O)c(O)c1,-5% (inactive)
17,CCCCc1ccc(NC(=S)NCCN2CCOCC2)cc1,-3.3% (inactive)
18,Cc1ccc(S(=O)(=O)/N=C2/C=C(Sc3ncn[nH]3)C(=O)c3ccccc32)c(C)c1,92.7% (active)
19,COc1cccc2c(=O)c(C/C=C(/C)Cl)c(C)[nH]c12,4.6% (inactive)
20,Cc1ccc(CCNC(=O)C2CCCN(C(=O)N(C)C)C2)cc1 (stereo not given),-6.4% (inactive)
21,CCOC(=O)c1cnc2ccc(OC)cc2c1NCc1ccccc1,27.2% (inactive)
22,CCOC(=O)c1c(-c2ccccc2)csc1NC(=S)NC,14.4% (inactive)
23,COc1ccc(OC)c(C2CC(=O)N3CN(c4cccc(Cl)c4)CSC3=C2C#N)c1 (stereo not given),35% (inactive)
24,Cc1cccc(/C=N/NC(=O)CNc2cccc3ccccc23)n1,61.8% (active)

row,SMILES,inhibition
1,Cc1ccc(NC(=O)c2ccc(F)c(S(=O)(=O)N3CCOCC3)c2)cc1F,0.5% (inactive)
2,COc1ccc(/C=N/c2oc(C)c(C)c2C#N)c(OC)c1,51.5% (active)
3,CCOC(=O)N1CCN(C(=O)CSc2ccc3nnc(-c4ccncc4)n3n2)CC1,8.4% (inactive)
4,O=C(CNc1cccc2ccccc12)c1ccc([N+](=O)[O-])cc1,57.5% (active)
5,Cc1noc(C)c1S(=O)(=O)N1CCCC(C(=O)Nc2ccc(Cl)cn2)C1 (stereo not given),-3% (inactive)
6,CN(C)c1ccc2c(c1)OC(N)=C(C#N)C2c1cccc(F)c1 (stereo not given),25.2% (inactive)
7,Cc1cc(C)cc(N2C(=O)CN(Cc3sccc3C)C2=S)c1,0.5% (inactive)
8,CCN(c1ccccc1)S(=O)(=O)c1ccc(Cl)c(NC(=O)COC(=O)C2CC2C)c1 (stereo not given),6.5% (inactive)
9,COc1ccc(-c2nnn(CC(=O)N(CCCN3CCOCC3)C(C(=O)NC3CCCC3)c3ccco3)n2)cc1 (stereo not given),8.7% (inactive)
10,O=C1Nc2ccc(S(=O)(=O)N3CCCC3)c3ccc(S(=O)(=O)N4CCCC4)c1c23,32.5% (inactive)
11,COc1ccc(CN2CCN(Cc3ccc(C)cc3)C(CCO)C2)cc1OC (stereo not given),-5.7% (inactive)
12,O=S(=O)(Cc1ccccc1)NCC1CCCN(Cc2ccc3nonc3c2)C1 (stereo not given),7.4% (inactive)
13,COc1cc(C2C(C#N)=C(C)NC3=C2C(=O)CC(C)(C)C3)ccc1OCCO (stereo not given),5.4% (inactive)
14,Cc1cccc(N2C(=O)c3cccc(Oc4ccc(Cl)cc4)c3C2=O)c1,13.8% (inactive)
15,CCOc1cc(CNc2ccc(N3CCOCC3)cc2)cc(Br)c1OCC,14.8% (inactive)
16,Cc1cc2cc(CCNC(=O)c3cccc([N+](=O)[O-])c3)c(=O)[nH]c2cc1C,-2.2% (inactive)
17,CCCN1CCCc2ccccc21,-58.9% (inactive)
18,CSc1nsc(/C=C/Nc2ccc(C)c(C)c2)c1C#N,40.1% (inactive)
19,O=C(Nc1ccccc1)Nc1cccn(Cc2c(F)cccc2Cl)c1=O,35.6% (inactive)
20,CC(=O)NC(c1ccc([N+](=O)[O-])cc1)c1c(O)ccc2ccccc12 (stereo not given),34.2% (inactive)
21,CC(C)/C=C1\CCCCC1N(C)C(=O)NC(C)C (stereo not given),2.9% (inactive)
22,CCOC(=O)C1CCCN(C2CC(=O)N(c3ccc(C)cc3)C2=O)C1 (stereo not given),-2.1% (inactive)
23,CC(CC(C)C(=O)Nc1ccccc1C(C)(C)C)C(=O)O (stereo not given),-12.3% (inactive)
24,CC(=O)Nc1ccc(NC(=O)CCC(=O)OCC(=O)c2ccc(C)c([N+](=O)[O-])c2)cc1,-5.6% (inactive)

row,SMILES,inhibition
1,Nc1nc(SCC(=O)NCC2CCCO2)n[nH]1 (stereo not given),5.9% (inactive)
2,COc1ccc(OC)c(-n2c(N)c(C(=O)NCC3CCCO3)c3nc4ccccc4nc32)c1 (stereo not given),17.6% (inactive)
3,CC(C(=O)Nc1ccncc1)(c1ccccc1)c1ccccc1,10.8% (inactive)
4,C=CCNc1cc(N2CCCC2)ccc1[N+](=O)[O-],51.8% (active)
5,COc1ccccc1-c1coc2cc(OC(=O)/C=C/c3ccccc3)ccc2c1=O,57.1% (active)
6,O=C(NC(=S)N1CCN(Cc2ccccc2)CC1)c1ccccc1,13% (inactive)
7,COc1ccc(N(CC(=O)NCc2ccco2)S(=O)(=O)c2ccc(C)cc2)cc1,14.7% (inactive)
8,O=C(Nc1ccc(S(=O)(=O)Nc2ncccn2)cc1)C1COc2ccccc2O1 (stereo not given),8.2% (inactive)
9,COC(=O)c1ccc(S(=O)(=O)N2CCCCC2)o1,9% (inactive)
10,COc1ccc(NC(=O)c2ccc(NC(=O)C(C)C)cc2)c([N+](=O)[O-])c1,1.6% (inactive)
11,CCOC(=O)c1c(/N=C/c2cccc(C)c2O)sc2c1CCN(C)C2,-2.3% (inactive)
12,NC(=O)CSc1nc2ccccc2nc1SCC(N)=O,-6.6% (inactive)
13,Cc1cc(C)nc(N2N=C(c3ccccc3)CC2=O)n1,26.8% (inactive)
14,COc1cc(C2C(C#N)=C(N)Oc3cc(C)n(CCN4CCOCC4)c(=O)c32)cc(OC)c1OC (stereo not given),-11.7% (inactive)
15,O=C(O)Cc1ccc(N=Cc2c(O)ccc3ccccc23)cc1,58.7% (active)
16,Nc1ccc2cn[nH]c2c1,53.1% (active)
17,CCOC(=O)c1cc2c(ccn2C)n1Cc1ccc(C#N)cc1,35.1% (inactive)
18,Cc1cc(C)nc(NC(=O)c2cc(Br)ccc2Cl)n1,-2.5% (inactive)
19,Oc1ccc(NCc2cccc(OCc3ccccc3)c2)cc1,58.9% (active)
20,Cc1cc(N2CCN(C)CC2)nc2ccc(NC(=S)N3CCN(c4ccc(F)cc4)CC3)cc12,29.1% (inactive)
21,O=C(Cn1cnc2c(nnn2Cc2ccc(F)cc2)c1=O)NCc1ccc(F)cc1,-6.8% (inactive)
22,O=C1CSc2ccc(C(=O)NCCC3=CCCCC3)cc2N1,-5.5% (inactive)
23,CCOc1cc(NC(=S)NCCCN2CCOCC2)c(OCC)cc1NC(=O)c1ccc(C)cc1,52.6% (active)
24,COC(=O)C1Sc2[nH]c(=O)sc2C(c2ccc(Cl)cc2)C1C(=O)OC (stereo not given),34.7% (inactive)

row,SMILES,inhibition
1,CCc1ccc(O)c(N=Cc2cccc(C)c2O)c1,17.4% (inactive)
2,COc1ccc(C(=O)Nc2nc3c(s2)Cc2cc(OC)ccc2-3)cc1,26.8% (inactive)
3,CC(=O)c1c(C(C)=O)c(C)n(-c2cccc3cccnc23)c1C,-2.3% (inactive)
4,Cc1cc(C)cc(NC(=S)Nc2cccc3cnccc23)c1,59.3% (active)
5,Cc1nc2c(C(=O)NCc3ccc4c(c3)OCO4)c[nH]n2c(=O)c1Cl,7.8% (inactive)
6,Cc1noc(C)c1S(=O)(=O)Nc1ccc(C(=O)NCCc2ccccc2)cc1,3.4% (inactive)
7,CNc1nc(C)c(C(=O)OCC(=O)OC)s1,-0.1% (inactive)
8,CNS(=O)(=O)c1cc(C(=O)OCC(=O)NC2CCCc3ccccc32)ccc1Cl (stereo not given),9.4% (inactive)
9,CCC(C)(C(=O)NC1CCCCC1)N(Cc1cccs1)C(=O)c1ccccn1 (stereo not given),-2% (inactive)
10,CCOc1ccc(NC(=O)c2ccccc2O)cc1,-0.8% (inactive)
11,Nc1c(N2CCCC2)cc(Cl)c2nonc12,55.1% (active)
12,CCCCN(CC)C(=O)Cc1ccc(Br)cc1,6.7% (inactive)
13,COc1cc(C2C3C(=O)N(Cc4ccccc4)C(=O)C3ON2c2ccccc2)cc(OC)c1O (stereo not given),54.2% (active)
14,O=C(CSc1ccc(Cl)cc1)Nc1cccc(-c2nc3ncccc3o2)c1,-3.6% (inactive)
15,COc1cc(C2C(C#N)=C(C)NC3=C2C(=O)CC(C)(C)C3)ccc1O (stereo not given),3.8% (inactive)
16,COc1cccc(NC(=O)c2ccc(NCCCN3CC(C)CC(C)C3)c([N+](=O)[O-])c2)c1 (stereo not given),-12.8% (inactive)
17,O=C(COC(=O)c1ccccc1)Nc1cc(Cl)ccc1Oc1ccccc1,0.2% (inactive)
18,O=C(CNC(=O)/C(=C\c1ccc(F)cc1)NC(=O)c1ccccc1)OCc1ccccc1,0.8% (inactive)
19,COCc1nnc(NC(=O)c2ccccc2[N+](=O)[O-])s1,-1.2% (inactive)
20,COc1nc(OC)nc(N2CCC(C(=O)NC3CCCCCC3)CC2)n1,1.4% (inactive)
21,CCC(C(=O)OCC(=O)Nc1cc(C)ccc1OC)c1ccccc1 (stereo not given),0.3% (inactive)
22,Oc1ccc(/C=N\Nc2cc(N3CCOCC3)nc(N3CCOCC3)n2)c(O)c1,61.1% (active)
23,O=C(NCC(c1cccnc1)N1CCN(c2ccccc2)CC1)C1CCCCC1 (stereo not given),8.8% (inactive)
